# Reference: the supplement of paper PMC10849652
# About 8,800 targets were measured; listed, in parts, are those with a hit and a random draw of the rest. About 0.5% of all pairs of compound and target were hits. Values without a mark were called inactive.
# Legend:
# Assay in all cases: log2 fold change, soluble protein after heating vs DMSO (PISA); higher = thermal stabilisation; K562 lysate, 10 uM; active = over 0.2 and 3.5 SD of the protein, either way, in both replicates (recomputed)
# alvocidib = compound: CN1CC[C@H](c2c(O)cc(O)c3c(=O)cc(-c4ccccc4Cl)oc23)[C@H](O)C1 [alvocidib]
# Procedure, shortened: (§1)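 Soluble protein was defined as the supernatant remaining after 21,000xg for 90 min, following pooling of heated aliquots and adjustment to 0.5% NP-40 at 4°C. Before that, crude K562 extract at 1 mg/mL protein in PBS pH 7.4 with 1 mM MgCl2 was treated with 10 μM compound for 30 min and heated for 3 min across 48°C-58°C. Quantification used TMTpro 16plex LC-MS/MS with channel sums equalised, and values are log-two fold changes in thermal stability relative to solvent controls from duplicates.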
# Tubastatin A = compound: CN1CCc2c(c3ccccc3n2Cc2ccc(C(=O)NO)cc2)C1 [Tubastatin A]
# Procedure, shortened: as §1
# [1] = compound: CNC(=O)C1=CC=CC=C1NC2=NC(=NC=C2Cl)NC3=C(C=C(C=C3)N4CCOCC4)OC
# Procedure, shortened: as §1
# defactinib = compound: CNC(=O)c1ccc(Nc2ncc(C(F)(F)F)c(NCc3nccnc3N(C)S(C)(=O)=O)n2)cc1 [defactinib]
# Procedure, shortened: as §1
# [2] = compound: CNc1nc(-c2ccc3c(N)n[nH]c3c2)cc(N2C[C@@H](C(=O)NC3CCCCC3)CC[C@H]2C)n1
# Procedure, shortened: as §1
# encorafenib = compound: COC(=O)N[C@@H](C)CNc1nccc(-c2cn(C(C)C)nc2-c2cc(Cl)cc(NS(C)(=O)=O)c2F)n1 [encorafenib]
# Procedure, shortened: as §1
# [3] = compound: COC(=O)[C@H](CCSC)NC(=O)C1=C(C=C(C=C1)NC[C@H](CS)N)C2=CC=CC=C2
# Procedure, shortened: as §1
# alisertib = compound: COc1cc(Nc2ncc3c(n2)-c2ccc(Cl)cc2C(c2c(F)cccc2OC)=NC3)ccc1C(=O)O [alisertib]
# Procedure, shortened: as §1
# [4] = compound: COc1cc2nc(-c3cc(F)ccc3O)nc(N[C@@H]3CNC[C@H]3C(C)(C)O)c2cc1OC
# Procedure, shortened: as §1
# gefitinib = compound: COc1cc2ncnc(Nc3ccc(F)c(Cl)c3)c2cc1OCCCN1CCOCC1 [gefitinib]
# Procedure, shortened: as §1
# Chain of UniProt P10124 (P10124 whole entry, looked up): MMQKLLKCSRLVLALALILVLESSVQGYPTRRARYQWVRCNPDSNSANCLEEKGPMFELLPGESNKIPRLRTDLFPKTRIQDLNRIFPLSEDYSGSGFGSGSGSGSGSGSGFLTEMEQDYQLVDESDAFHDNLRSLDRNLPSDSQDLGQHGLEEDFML
# Chain of UniProt Q86US8 (Q86US8 whole entry, looked up): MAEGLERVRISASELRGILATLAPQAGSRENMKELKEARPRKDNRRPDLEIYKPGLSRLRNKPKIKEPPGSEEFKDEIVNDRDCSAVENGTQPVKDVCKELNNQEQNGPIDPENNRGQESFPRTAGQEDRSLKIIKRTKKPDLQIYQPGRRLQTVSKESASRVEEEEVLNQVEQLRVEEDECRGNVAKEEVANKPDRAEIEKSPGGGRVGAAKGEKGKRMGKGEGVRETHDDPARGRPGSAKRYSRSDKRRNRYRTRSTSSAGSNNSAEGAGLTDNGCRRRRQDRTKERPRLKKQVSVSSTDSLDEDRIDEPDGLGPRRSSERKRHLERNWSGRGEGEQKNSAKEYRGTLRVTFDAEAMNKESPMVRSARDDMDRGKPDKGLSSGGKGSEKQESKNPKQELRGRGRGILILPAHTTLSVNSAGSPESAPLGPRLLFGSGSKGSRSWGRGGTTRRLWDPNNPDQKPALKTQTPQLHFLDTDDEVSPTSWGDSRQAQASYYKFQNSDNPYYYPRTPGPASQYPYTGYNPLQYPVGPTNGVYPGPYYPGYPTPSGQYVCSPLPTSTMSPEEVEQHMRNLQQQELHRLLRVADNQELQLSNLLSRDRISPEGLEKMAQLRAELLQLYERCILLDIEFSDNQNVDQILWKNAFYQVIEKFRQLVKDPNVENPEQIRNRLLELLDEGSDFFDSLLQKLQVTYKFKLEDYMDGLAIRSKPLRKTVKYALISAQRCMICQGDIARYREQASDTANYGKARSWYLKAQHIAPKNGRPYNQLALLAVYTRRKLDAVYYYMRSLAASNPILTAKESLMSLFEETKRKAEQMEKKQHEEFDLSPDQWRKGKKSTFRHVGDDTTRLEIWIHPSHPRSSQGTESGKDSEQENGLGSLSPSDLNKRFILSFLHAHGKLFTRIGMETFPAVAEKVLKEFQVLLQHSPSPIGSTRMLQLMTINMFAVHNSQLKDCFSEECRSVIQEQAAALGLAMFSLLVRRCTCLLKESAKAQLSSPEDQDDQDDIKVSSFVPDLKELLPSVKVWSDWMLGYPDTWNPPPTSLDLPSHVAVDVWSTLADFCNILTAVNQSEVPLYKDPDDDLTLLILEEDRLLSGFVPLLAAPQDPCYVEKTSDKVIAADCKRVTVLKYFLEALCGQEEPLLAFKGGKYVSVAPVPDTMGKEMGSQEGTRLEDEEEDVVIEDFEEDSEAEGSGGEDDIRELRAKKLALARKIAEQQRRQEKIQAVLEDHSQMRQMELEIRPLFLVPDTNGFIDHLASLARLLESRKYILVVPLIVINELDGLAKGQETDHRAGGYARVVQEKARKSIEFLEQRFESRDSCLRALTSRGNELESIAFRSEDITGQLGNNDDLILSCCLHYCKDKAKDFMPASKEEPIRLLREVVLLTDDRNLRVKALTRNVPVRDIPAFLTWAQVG
# Chain of UniProt Q6PML9 (Q6PML9 whole entry, looked up): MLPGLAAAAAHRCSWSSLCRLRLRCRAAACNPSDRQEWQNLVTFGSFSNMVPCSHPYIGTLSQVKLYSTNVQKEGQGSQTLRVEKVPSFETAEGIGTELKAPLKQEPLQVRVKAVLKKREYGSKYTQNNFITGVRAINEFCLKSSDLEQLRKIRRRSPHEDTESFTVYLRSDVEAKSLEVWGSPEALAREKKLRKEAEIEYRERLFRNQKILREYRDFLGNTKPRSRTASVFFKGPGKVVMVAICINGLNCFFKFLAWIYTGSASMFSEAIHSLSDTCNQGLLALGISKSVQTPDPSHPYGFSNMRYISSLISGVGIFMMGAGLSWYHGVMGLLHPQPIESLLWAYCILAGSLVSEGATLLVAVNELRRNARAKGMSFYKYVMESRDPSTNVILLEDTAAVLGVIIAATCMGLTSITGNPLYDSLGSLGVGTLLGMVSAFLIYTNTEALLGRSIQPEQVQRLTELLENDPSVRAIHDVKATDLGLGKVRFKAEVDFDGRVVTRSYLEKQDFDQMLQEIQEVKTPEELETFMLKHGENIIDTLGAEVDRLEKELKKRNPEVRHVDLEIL
# Chain of UniProt Q16594 (Q16594 whole entry, looked up): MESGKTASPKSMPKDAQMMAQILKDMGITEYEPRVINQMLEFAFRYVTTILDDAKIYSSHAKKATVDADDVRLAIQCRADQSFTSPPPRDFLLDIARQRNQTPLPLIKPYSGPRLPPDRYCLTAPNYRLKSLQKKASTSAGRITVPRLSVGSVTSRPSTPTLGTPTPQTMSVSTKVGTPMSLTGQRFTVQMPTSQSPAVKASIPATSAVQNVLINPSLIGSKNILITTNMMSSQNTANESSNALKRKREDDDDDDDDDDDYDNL
# Chain of UniProt Q9H668 (Q9H668 whole entry, looked up): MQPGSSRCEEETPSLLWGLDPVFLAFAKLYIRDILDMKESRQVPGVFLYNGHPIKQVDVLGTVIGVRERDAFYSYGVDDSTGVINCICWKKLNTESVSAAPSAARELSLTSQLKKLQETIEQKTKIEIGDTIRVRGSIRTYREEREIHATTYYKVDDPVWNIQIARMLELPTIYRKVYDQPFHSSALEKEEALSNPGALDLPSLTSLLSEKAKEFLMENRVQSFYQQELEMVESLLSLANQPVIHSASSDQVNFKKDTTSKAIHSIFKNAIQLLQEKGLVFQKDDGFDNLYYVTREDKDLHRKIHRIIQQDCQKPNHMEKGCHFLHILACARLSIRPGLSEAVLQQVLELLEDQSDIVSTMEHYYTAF
# Chain of UniProt Q9Y2D2 (Q9Y2D2 whole entry, looked up): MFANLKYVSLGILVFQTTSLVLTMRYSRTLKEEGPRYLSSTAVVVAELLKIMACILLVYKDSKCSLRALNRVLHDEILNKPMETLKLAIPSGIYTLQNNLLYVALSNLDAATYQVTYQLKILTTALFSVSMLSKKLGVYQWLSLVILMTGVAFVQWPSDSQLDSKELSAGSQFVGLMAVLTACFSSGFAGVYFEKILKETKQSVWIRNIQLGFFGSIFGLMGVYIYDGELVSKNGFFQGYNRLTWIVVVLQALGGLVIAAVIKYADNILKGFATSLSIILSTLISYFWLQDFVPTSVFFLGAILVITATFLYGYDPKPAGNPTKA
# Chain of UniProt O60225 (O60225 whole entry, looked up): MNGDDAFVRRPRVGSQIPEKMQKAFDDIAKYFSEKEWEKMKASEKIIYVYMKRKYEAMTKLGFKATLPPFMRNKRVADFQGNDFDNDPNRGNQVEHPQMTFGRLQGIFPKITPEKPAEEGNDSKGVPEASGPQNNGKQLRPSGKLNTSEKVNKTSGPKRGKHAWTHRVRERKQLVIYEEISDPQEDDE
# Chain of UniProt Q8TCT8 (Q8TCT8 whole entry, looked up): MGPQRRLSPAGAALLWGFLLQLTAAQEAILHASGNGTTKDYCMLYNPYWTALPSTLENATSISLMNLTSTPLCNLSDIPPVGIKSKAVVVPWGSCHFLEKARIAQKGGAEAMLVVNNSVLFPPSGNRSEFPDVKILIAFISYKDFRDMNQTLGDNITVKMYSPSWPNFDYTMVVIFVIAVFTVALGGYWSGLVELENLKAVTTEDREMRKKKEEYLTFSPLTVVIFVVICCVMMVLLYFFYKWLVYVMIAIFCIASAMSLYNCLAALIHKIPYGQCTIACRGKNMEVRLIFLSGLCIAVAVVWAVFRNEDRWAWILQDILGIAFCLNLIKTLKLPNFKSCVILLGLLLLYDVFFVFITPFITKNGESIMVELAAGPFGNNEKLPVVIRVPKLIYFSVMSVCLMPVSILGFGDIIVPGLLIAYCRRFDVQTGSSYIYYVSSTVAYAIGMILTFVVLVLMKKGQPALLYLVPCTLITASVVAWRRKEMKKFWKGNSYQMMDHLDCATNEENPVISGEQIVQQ
# Chain of UniProt P49675 (P49675 whole entry, looked up): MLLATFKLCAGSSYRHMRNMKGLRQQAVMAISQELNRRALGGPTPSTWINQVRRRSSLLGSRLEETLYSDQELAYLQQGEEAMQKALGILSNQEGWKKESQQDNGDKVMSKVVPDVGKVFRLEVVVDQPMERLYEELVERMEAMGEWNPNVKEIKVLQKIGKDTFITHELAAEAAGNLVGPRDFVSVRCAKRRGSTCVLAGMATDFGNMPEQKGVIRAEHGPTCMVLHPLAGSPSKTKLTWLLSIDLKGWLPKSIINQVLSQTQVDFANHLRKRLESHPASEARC
# Chain of UniProt O14975 (O14975 whole entry, looked up): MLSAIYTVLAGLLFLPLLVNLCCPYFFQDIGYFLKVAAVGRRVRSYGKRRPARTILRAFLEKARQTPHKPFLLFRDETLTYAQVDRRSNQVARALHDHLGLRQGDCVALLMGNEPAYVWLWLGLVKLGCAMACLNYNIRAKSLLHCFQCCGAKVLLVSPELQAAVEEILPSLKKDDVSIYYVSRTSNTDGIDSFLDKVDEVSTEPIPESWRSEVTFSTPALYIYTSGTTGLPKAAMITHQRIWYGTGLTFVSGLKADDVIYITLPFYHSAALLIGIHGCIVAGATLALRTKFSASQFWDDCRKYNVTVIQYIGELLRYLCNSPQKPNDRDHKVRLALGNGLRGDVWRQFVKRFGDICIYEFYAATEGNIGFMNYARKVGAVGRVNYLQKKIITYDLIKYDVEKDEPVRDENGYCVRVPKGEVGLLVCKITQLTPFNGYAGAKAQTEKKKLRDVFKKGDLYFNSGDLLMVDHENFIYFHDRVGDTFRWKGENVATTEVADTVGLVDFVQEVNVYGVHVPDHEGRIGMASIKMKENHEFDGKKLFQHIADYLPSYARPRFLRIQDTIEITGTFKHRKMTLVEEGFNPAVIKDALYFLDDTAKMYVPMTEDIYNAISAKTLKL
# Chain of UniProt Q9HBM1 (Q9HBM1 whole entry, looked up): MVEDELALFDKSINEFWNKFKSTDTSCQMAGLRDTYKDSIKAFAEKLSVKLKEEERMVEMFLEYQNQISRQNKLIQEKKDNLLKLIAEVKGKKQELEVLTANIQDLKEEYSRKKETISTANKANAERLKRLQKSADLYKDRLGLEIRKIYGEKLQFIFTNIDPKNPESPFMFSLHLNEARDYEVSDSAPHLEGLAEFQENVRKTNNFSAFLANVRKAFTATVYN
Target,log2 fold change (alvocidib),log2 fold change (Tubastatin A),log2 fold change [1],log2 fold change (defactinib),log2 fold change [2],log2 fold change (encorafenib),log2 fold change [3],log2 fold change (alisertib),log2 fold change [4],log2 fold change (gefitinib)
SSBP3 (UniProt Q9BWW4),0.028,0.074,0,0.072,0.008,0.032,0.02,0.018,-0.016,-0.054
SNCA (UniProt P37840),-0.094,0.172,0.028,-0.019,0.269,-0.026,0.204,-0.021,0.117,0.089
SMG6 (UniProt Q86US8),-0.067,-0.062,-0.112,-0.027,-0.059,0.148,-0.01,-0.044,0.008,-0.069
SOAT1 (UniProt P35610),-0.033,0.086,0.036,-0.022,-0.002,0.065,0.123,-0.014,-0.076,0.047
STK36 (UniProt Q9NRP7),-0.33,0.331,-0.048,-0.263,0.528,-0.027,0.042,0.081,0.199,-0.093
STIM1 (UniProt Q13586),0.008,-0.056,-0.041,-0.018,0.024,0.003,-0.016,0.008,-0.106,-0.013
SMN1 (UniProt Q16637),-0.05,-0.173,0.017,-0.023,-0.01,0.03,0.149,0.062,-0.024,-0.064
SLC30A9 (UniProt Q6PML9),0,0.022,0.002,0.064,0.023,0.032,0.05,-0.008,-0.079,-0.01
SHCBP1 (UniProt Q8NEM2),0.001,-0.122,-0.043,0.012,-0.084,0.049,-0.003,0.088,-0.015,0.055
SMC4 (UniProt Q9NTJ3),0.03,-0.079,-0.006,-0.003,-0.008,0.004,0.024,0.001,0,-0.024
TADA3 (UniProt O75528),0.001,-0.04,0.044,-0.007,0.06,0.029,-0.024,0,0.001,0.03
SPG11 (UniProt Q96JI7),0.161,-0.129,-0.058,-0.015,-0.003,0.049,0.088,-0.041,0.07,-0.024
SRGN (UniProt P10124),-0.509 (active),0.027,0.048,0.175,0.065,0.014,-0.055,–,0.026,–
TAF9 (UniProt Q16594),0.032,-0.026,0.014,-0.03,-0.004,0.099,-0.041,0.004,0.038,0.084
SNUPN (UniProt O95149),0.012,0.028,-0.173,-0.066,–,0.006,0.155,-0.007,-0.009,0.076
SMG5 (UniProt Q9UPR3),0.086,-0.075,0.014,0.04,-0.037,0.067,0.058,0.04,0.004,0.028
SLC35A3 isoform 2 (UniProt Q9Y2D2),-0.406,-0.079,0.016,0.069,–,0.067,-0.019,0.069,-0.019,0.198

Target,log2 fold change (alvocidib),log2 fold change (Tubastatin A),log2 fold change [1],log2 fold change (defactinib),log2 fold change [2],log2 fold change (encorafenib),log2 fold change [3],log2 fold change (alisertib),log2 fold change [4],log2 fold change (gefitinib)
SPNS1 (UniProt Q9H2V7),-0.118,0.034,0.06,0.095,-0.03,0.019,-0.031,0.047,0.019,-0.015
SNAP23 isoform 2 (UniProt O00161),-0.323,-0.202,0.029,-0.118,–,-0.295,0.071,-0.15,-0.152,0.016
STAR (UniProt P49675),-0.024,0.448 (active),0.073,0.034,0.005,-0.052,0.063,0.133,–,-0.056
TANGO6 (UniProt Q9C0B7),-0.094,-0.031,-0.005,-0.047,0,-0.024,-0.009,-0.022,0.027,0.117
SPPL2A (UniProt Q8TCT8),0.013,0.107,0.103,-0.054,–,0.124,-0.063,–,0.099,–
SMC3 (UniProt Q9UQE7),-0.009,0.006,0.003,0.002,-0.036,-0.007,0.002,0.005,-0.013,-0.005
SPC25 (UniProt Q9HBM1),-0.015,0.009,0.024,-0.017,-0.014,0.034,0.014,-0.008,-0.043,-0.011
SLC27A2 (UniProt O14975),0.005,-0.009,0.216,-0.044,0.172,0.063,0.019,0.002,0.017,-0.089
SSX5 isoform 2 (UniProt O60225),-0.096,-0.015,0.038,-0.026,–,-0.082,-0.271,-0.172,-0.002,0.005
STN1 (UniProt Q9H668),-0.078,-0.032,0.173,0.016,–,0.024,-0.149,-0.026,-0.562 (active),0.053
SVIP (UniProt Q8NHG7),-0.014,0.028,-0.017,0.025,0.098,-0.042,-0.055,0.05,-0.039,-0.099
SLC25A44 (UniProt Q96H78),-0.05,0.007,-0.221,0.064,0.14,0.015,-0.013,–,0.099,–
SKP2 (UniProt Q13309),-0.048,-0.077,0.044,0.189,0.03,-0.053,0.085,0.01,0.173,0.058
SH3BP2 isoform 4 (UniProt P78314),-0.023,0.026,0.03,-0.054,0.099,–,–,–,0.053,–
SOX5 (UniProt P35711),0.048,-0.113,-0.219,0.017,0.074,0.034,-0.025,–,-0.104,–
SH3BP5L (UniProt Q7L8J4),-0.003,-0.012,0.036,-0.003,-0.015,0.058,-0.047,0.021,0.015,0.001
